Reference: PubChem BioAssay (Tox21)
Inconclusive results are not listed. Entries that show only a call come without a potency. Calls of active or inactive are those of the source. Unless noted, calls follow the shape of the dose curve; as a rule, active = well fitted curve in the direction sought with a large enough effect in the repeat runs; inconclusive = weak or mixed curves; inactive = no such curve, though single readings can be large; an effect the other way counts as inactive or inconclusive.

How the values were obtained:
[1] = qHTS assay to test for compound auto fluorescence at 535 nm (green) in HEK293 cells (AID 720680)
[2] = qHTS assay to test for compound auto fluorescence at 460 nm (blue) in HEK293 cell free culture (AID 720681)
In short: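 Test compounds were pinned into cell-free culture medium (DMEM with 10% FBS) and fluorescence was read directly at Ex/Em 405/460 nm. Signals were expressed as fluorescence equivalents of triamterene, with DMSO vehicle as control.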

[3] = qHTS assay to test for compound auto fluorescence at 535 nm (green) in HEK293 cell free culture (AID 720682)
In short: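 Each library compound, or DMSO control, is added by pintool to medium alone, comprising DMEM and 10% FBS. Emission at 535 nm following 485 nm excitation is quantified against fluorescein.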

[4] = qHTS assay to test for compound auto fluorescence at 590 nm (red) in HEK293 cell free culture (AID 720683)
In short: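 Tox21 10K library compounds were pinned into cell-free DMEM with 10% FBS and fluorescence was read at excitation 540 nm. Activity is expressed as Rose Bengal sodium equivalency.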

[5] = qHTS assay to test for compound auto fluorescence at 590 nm (red) in HepG2 cell free culture (AID 720684)
In short: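 Measured in medium alone (MEM containing 10% FBS) following pintool addition of compound; emission at 590 nm with 540 nm excitation, referenced to Rose Bengal sodium.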

[6] = qHTS assay to test for compound auto fluorescence at 535 nm (green) in HepG2 cell free culture (AID 720686)
[7] = qHTS assay to test for compound auto fluorescence at 460 nm (blue) in HepG2 cells (AID 720687)
In short: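 Cells (2,000/well in MEM with 10% FBS) attached overnight at 37 C, then were exposed to compound or DMSO for 1 hr at 37 C, 5% CO2. Fluorescence read at Ex/Em 405/460 nm, expressed as triamterene-equivalent signal.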

[8] = target: Glucocorticoid receptor (Homo sapiens) (UniProt P04150); test: qHTS assay to identify small molecule agonists of the glucocorticoid receptor (GR) signaling pathway (AID 720691; active = well fitted activation curve with a large enough effect in the signal ratio in the repeat runs, not every such curve was filed as active; the % refers to the signal ratio; also: potency is read from the fitted curve at half-maximal effect); details: GR-bla HeLa, beta-lactamase reporter ratio, 18 h; activation: at 62.4 µM (top of the series)
In short: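 Fluorescence intensity from LiveBLAzer B/G FRET substrate (2 h, room temperature) reports beta-lactamase expression driven by the glucocorticoid response element in GR-bla HeLa cells after 18 h compound exposure at 37 C.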

[9] = target: Glucocorticoid receptor (Homo sapiens) (UniProt P04150); test: qHTS assay to identify small molecule antagonists of the glucocorticoid receptor (GR) signaling pathway (AID 720692; active = well fitted inhibition curve with a large enough effect in the signal ratio in the repeat runs, not every such curve was filed as active; the % refers to the signal ratio)
In short: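 HeLa GR-bla cells; cmpd + dex 5 nM final, 18 h 37 C; LiveBLAzer B/G FRET substrate 2 h RT; fluorescence intensity read. Antagonist mode, qHTS.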

[10] = qHTS assay for identifying genotoxic compounds that show differential cytotoxicity against isogenic chicken DT40 cell lines with known DNA damage response pathways - wild type cell line (AID 743012); also: nearly all actives have a fitted effect of over 60% in size; also: potency is read from the fitted curve at half-maximal effect
In short: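 Wild type DT40, 300 cells/well, ~0.5 h settle at 37 C/5% CO2; compounds in DMSO added by pintool; 40 h at 37 C/5% CO2; CellTiter-Glo, 30 min RT; luminescence.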

[11] = qHTS assay for identifying genotoxic compounds that show differential cytotoxicity against isogenic chicken DT40 cell lines with known DNA damage response pathways - Rad54/Ku70 mutant cell line (AID 743015); also: nearly all actives have a fitted effect of over 60% in size; also: potency is read from the fitted curve at half-maximal effect
[12] = qHTS assay to identify small molecule antagonists of the glucocorticoid receptor (GR) signaling pathway - cell viability counter screen (AID 720693); also: nearly all actives have a fitted effect of over 55% in size
[13] = qHTS assay for identifying genotoxic compounds that show differential cytotoxicity against isogenic chicken DT40 cell lines with known DNA damage response pathways - Rev3 mutant cell line (AID 743014); also: nearly all actives have a fitted effect of over 55% in size; also: potency is read from the fitted curve at half-maximal effect
[14] = qHTS assay to identify small molecule antagonists of the androgen receptor (AR) signaling pathway using the MDA cell line - cell viability counter screen (AID 743041; also: nearly all actives have a fitted effect of over 45% in size)
In short: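 Viability counter screen run alongside the AR antagonist reporter: cells seeded 5 h before compound, R1881 added, 16 h incubation at 37C without CO2, fluorescent CellTiter-Fluor signal quantified.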

[15] = qHTS assay to identify small molecule antagonists of the androgen receptor (AR) signaling pathway - cell viability counter screen (AID 743033; also: nearly all actives have a fitted effect of over 45% in size)
[16] = target: Androgen receptor (Homo sapiens) (UniProt P10275); test: qHTS assay to identify small molecule agonists of the androgen receptor (AR) signaling pathway (AID 743036; active = well fitted activation curve with a large enough effect in the signal ratio in the repeat runs, with a control signal flat, not every such curve was filed as active; the % refers to the signal ratio; also: potency is read from the fitted curve at half-maximal effect)
In short: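 Following a 4 h settling period, AR-UAS-bla HEK293 cells were dosed with compounds for 16 h at 37C. A 2 h room-temperature incubation with LiveBLAzer B/G FRET substrate preceded the fluorescence measurement.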

[17] = target: Androgen receptor (Homo sapiens) (UniProt P10275); test: qHTS assay to identify small molecule agonists of the androgen receptor (AR) signaling pathway using the MDA cell line (AID 743040; also: nearly all actives have a fitted effect of over 20% in size; also: potency is read from the fitted curve at half-maximal effect)
In short: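 Luminescence from ONE-Glo, read after 30 min at room temperature, reflects MMTV-driven luciferase in MDA-kb2 cells (AR- and GR-responsive). Treatment lasted 16 h at 37C, 0% CO2.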

[18] = target: Androgen receptor (Homo sapiens) (UniProt P10275); test: qHTS assay to identify small molecule antagonists of the androgen receptor (AR) signaling pathway using the MDA cell line (AID 743042; also: nearly all actives have a fitted effect of over 55% in size)
In short: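 MDA-kb2 cells (human breast carcinoma, stably carrying an MMTV-luciferase reporter responsive to AR and GR) were plated at 3,000 cells/well and preincubated 5 hr at 37C, then given compound plus R1881 agonist for 16 h. ONE-Glo luminescence was read.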

[19] = qHTS assay to test for compound auto fluorescence at 460 nm (blue) in HepG2 cell free culture (AID 720685)
In short: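 Compound (23 nL) or DMSO pinned into cell-free MEM with 10% FBS; blue fluorescence read at 405/460 nm excitation/emission, expressed as auto-fluorescence equivalency to triamterene.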

[20] = target: Androgen receptor (Homo sapiens) (UniProt P10275); test: qHTS assay to identify small molecule antagonists of the androgen receptor (AR) signaling pathway (AID 743035; active = well fitted inhibition curve with a large enough effect in the signal ratio in the repeat runs, not every such curve was filed as active; the % refers to the signal ratio)
In short: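 Fluorescence from a beta-lactamase FRET substrate (LiveBLAzer B/G, 2 h, room temperature) measured inhibition of R1881-stimulated signaling in GeneBLAzer AR-UAS-bla HEK293 cells exposed to compound for 16 h at 37C.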

Glucocorticoid receptor (Homo sapiens), sequence (P04150 whole entry, looked up): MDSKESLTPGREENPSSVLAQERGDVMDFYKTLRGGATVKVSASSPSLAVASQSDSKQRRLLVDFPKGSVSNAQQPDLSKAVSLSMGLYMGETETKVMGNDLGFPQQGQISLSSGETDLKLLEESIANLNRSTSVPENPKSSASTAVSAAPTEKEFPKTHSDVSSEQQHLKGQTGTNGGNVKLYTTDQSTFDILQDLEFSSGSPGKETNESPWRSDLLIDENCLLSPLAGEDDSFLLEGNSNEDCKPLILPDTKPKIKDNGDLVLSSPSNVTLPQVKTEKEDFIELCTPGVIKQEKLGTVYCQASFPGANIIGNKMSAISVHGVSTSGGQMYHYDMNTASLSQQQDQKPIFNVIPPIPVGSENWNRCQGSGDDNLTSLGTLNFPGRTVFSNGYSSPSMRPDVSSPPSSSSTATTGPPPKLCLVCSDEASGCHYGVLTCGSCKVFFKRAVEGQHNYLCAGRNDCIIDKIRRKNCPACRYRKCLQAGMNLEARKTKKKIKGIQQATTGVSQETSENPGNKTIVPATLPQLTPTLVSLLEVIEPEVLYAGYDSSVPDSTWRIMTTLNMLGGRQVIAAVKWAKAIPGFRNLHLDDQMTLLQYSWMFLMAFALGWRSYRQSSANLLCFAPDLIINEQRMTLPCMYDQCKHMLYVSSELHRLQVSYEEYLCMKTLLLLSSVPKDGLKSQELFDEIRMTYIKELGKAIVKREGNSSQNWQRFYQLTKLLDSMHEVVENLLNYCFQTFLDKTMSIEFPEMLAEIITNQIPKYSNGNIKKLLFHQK
Androgen receptor (Homo sapiens), sequence (P10275 whole entry, looked up): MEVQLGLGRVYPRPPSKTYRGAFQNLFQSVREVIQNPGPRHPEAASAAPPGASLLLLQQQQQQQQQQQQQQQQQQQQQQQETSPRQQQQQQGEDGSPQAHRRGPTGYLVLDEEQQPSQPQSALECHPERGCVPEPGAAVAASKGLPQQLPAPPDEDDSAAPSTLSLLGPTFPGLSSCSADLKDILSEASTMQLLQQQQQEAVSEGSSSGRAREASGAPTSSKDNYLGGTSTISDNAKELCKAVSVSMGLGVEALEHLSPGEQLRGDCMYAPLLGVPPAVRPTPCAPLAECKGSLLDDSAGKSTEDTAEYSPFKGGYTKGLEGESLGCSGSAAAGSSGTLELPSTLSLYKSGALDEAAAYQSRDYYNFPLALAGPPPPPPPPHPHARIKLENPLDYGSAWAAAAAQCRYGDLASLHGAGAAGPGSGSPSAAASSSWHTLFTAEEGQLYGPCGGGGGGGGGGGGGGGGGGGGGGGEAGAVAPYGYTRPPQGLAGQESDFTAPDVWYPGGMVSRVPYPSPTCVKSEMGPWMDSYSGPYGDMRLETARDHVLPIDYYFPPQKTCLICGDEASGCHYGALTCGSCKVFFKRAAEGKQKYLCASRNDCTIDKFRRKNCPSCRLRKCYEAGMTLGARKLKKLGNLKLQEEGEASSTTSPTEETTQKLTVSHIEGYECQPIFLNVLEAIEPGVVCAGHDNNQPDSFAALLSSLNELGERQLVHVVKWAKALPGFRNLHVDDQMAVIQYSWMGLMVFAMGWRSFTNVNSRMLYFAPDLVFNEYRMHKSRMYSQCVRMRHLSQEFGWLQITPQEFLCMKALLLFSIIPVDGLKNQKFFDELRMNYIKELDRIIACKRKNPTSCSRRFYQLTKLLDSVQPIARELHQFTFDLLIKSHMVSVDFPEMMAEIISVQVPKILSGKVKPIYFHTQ

SMILES | Potency [1] | Potency [2] | Potency [3] | Potency [4] | Potency [5] | Potency [6] | outcome [7] | Potency [8] | Potency [9] | Potency [10] | Potency [11] | Potency [12] | Potency [13] | Potency [14] | Potency [15] | Potency [16] | Potency [17] | Potency [18] | outcome [19] | Potency [20]
C[C@@H]1CCC2[C@@H](C)[C@@H](O)O[C@@H]3O[C@@]4(C)CC[C@@H]1[C@@]23OO4 (stereo partly drawn) | inactive | inactive | inactive | inactive | inactive | inactive | inactive | inactive | inactive | 0.119 µM (active) | 0.0473 µM (active) | – | – | – | – | – | – | – | – | –
CC(=O)OCC(=O)[C@@]12OC3(CCCC3)O[C@@H]1C[C@H]1[C@@H]3CCC4=CC(=O)C=C[C@]4(C)[C@@]3(F)[C@@H](O)C[C@@]12C | inactive | inactive | inactive | inactive | inactive | inactive | inactive | 0.019 µM (active) | – | – | – | inactive | inactive | inactive | – | – | – | – | – | –
O=C(O)CC/C=C\CC[C@@H]1[C@@H](N2CCCCC2)[C@@H](O)C[C@@H]1OCc1ccc(-c2ccccc2)cc1 | inactive | inactive | inactive | inactive | inactive | inactive | inactive | inactive | inactive | 13.3 µM (active) | – | inactive | – | inactive | inactive | inactive | inactive | inactive | – | –
CCC(=O)OCC(=O)[C@@]1(OC(=O)CC)[C@H](C)C[C@H]2[C@@H]3CCC4=CC(=O)C=C[C@]4(C)[C@@]3(F)[C@@H](O)C[C@@]21C | inactive | inactive | inactive | inactive | inactive | inactive | inactive | – | – | 23.7 µM (active) | 26.6 µM (active) | inactive | 29.8 µM (active) | inactive | – | – | – | – | – | –
NC(=O)Oc1ccc(Cc2ccccc2)cc1 | inactive | inactive | inactive | – | inactive | inactive | inactive | inactive | inactive | inactive | inactive | inactive | inactive | – | inactive | – | – | – | inactive | –
CC(C)(C)C1(O)CCN2CC3c4ccccc4CCc4cccc(c43)C2C1 (stereo not drawn) | inactive | inactive | inactive | inactive | inactive | inactive | inactive | inactive | – | 9.44 µM (active) | – | inactive | 11.9 µM (active) | – | inactive | – | – | – | – | –
CCCOc1cc(N)ccc1C(=O)OCCN(CC)CC | inactive | inactive | inactive | inactive | inactive | inactive | inactive | – | inactive | inactive | inactive | inactive | inactive | inactive | inactive | inactive | inactive | inactive | – | inactive
CCCCCCCCCCCCCCCCSCC(COC)COP(=O)([O-])OCC[N+](C)(C)C (stereo not drawn) | inactive | inactive | inactive | inactive | inactive | inactive | inactive | inactive | – | – | inactive | – | inactive | inactive | inactive | – | inactive | inactive | – | –
O=C(NNCNNC(=O)c1ccncc1)c1ccncc1 | inactive | inactive | inactive | inactive | inactive | inactive | inactive | – | – | inactive | inactive | inactive | inactive | inactive | inactive | – | – | – | – | –
C=C(NC(=O)C(=C)NC(=O)c1csc(C2=N[C@@H]3c4csc(n4)[C@H]4NC(=O)c5csc(n5)[C@H]([C@](C)(O)[C@@H](C)O)NC(=O)[C@H]5CSC(=N5)C(=CC)NC(=O)C([C@@H](C)O)NC(=O)c5csc(n5)[C@]3(CC2)NC(=O)[C@H](C)NC(=O)C(=C)NC(=O)[C@H](C)NC(=O)C([C@@H](C)CC)NC2C=Cc3c([C@H](C)O)cc(nc3C2O)C(=O)O[C@@H]4C)n1)C(N)=O (stereo partly drawn) | inactive | inactive | inactive | inactive | inactive | inactive | inactive | – | – | 2.54 µM (active) | 4.03 µM (active) | inactive | 3.2 µM (active) | – | – | – | inactive | – | – | –
Cc1ncc(C[n+]2csc(CCOP(=O)(O)OP(=O)(O)O)c2C)c(N)n1 | inactive | inactive | inactive | inactive | inactive | inactive | inactive | inactive | inactive | inactive | – | inactive | inactive | inactive | inactive | inactive | inactive | inactive | – | –
CCCCCCCCCCCCCCCC(=O)OC[C@@H](NC(=O)C(Cl)Cl)[C@H](O)c1ccc([N+](=O)[O-])cc1 | inactive | inactive | inactive | inactive | inactive | inactive | inactive | – | – | inactive | inactive | inactive | inactive | inactive | inactive | – | – | – | – | –
CCC(=O)O[C@H]1CC[C@H]2[C@@H]3CCc4cc(O)ccc4[C@H]3CC[C@]12C | inactive | inactive | inactive | inactive | inactive | inactive | inactive | – | – | 23.7 µM (active) | 23.7 µM (active) | – | 21.1 µM (active) | inactive | inactive | 3.01 µM (active) | 4.73 µM (active) | inactive | – | –
COc1ccc(C(=O)Nc2ccccc2CCC2CCCCN2C)cc1 (stereo not drawn) | inactive | inactive | inactive | inactive | inactive | inactive | inactive | inactive | inactive | – | inactive | inactive | inactive | inactive | – | – | – | – | – | –
CCC(=O)OCC(=O)[C@@]1(OC(=O)CC)[C@@H](C)C[C@H]2[C@@H]3CCC4=CC(=O)C=C[C@]4(C)[C@@]3(F)[C@@H](O)C[C@@]21C | inactive | inactive | inactive | inactive | inactive | inactive | inactive | – | – | 13.3 µM (active) | 23.7 µM (active) | inactive | 29.8 µM (active) | inactive | – | – | – | – | – | –
